# High-throughput results as filed in PubChem.
# GLD-1 RNA inh: GLD-1/TGE RNA complex disruptors, primary screen, biochemical, fluorescence polarization; Female germline-specific tumor suppressor gld-1 (Caenorhabditis elegans), Q17339; purified GLD-1 + fluorescein TGE RNA; inhibition, % at 5.96 µM; 320,000 compounds, 0.44% hits;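 active = percent inhibition above a per-plate cutoff, the plate mean of test compounds plus 3 SD, cut at about 30% in these data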;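 also: 0% = DMSO wells with GLD-1 and probe and 100% = wells lacking GLD-1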
# E coli Lon inh: inhibitors of E. coli Lon protease, primary screen, biochemical, fluorescence polarization; P0A9M0; purified E. coli Lon protease; inhibition, % at 7.94 µM; 360,000 compounds, 0.42% hits; in the data active = inhibition above about 13%, passing the limit was not always enough;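 also: 0% = enzyme with probe and DMSO and 100% = no enzyme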
# Target sequence (P0A9M0 whole entry, looked up): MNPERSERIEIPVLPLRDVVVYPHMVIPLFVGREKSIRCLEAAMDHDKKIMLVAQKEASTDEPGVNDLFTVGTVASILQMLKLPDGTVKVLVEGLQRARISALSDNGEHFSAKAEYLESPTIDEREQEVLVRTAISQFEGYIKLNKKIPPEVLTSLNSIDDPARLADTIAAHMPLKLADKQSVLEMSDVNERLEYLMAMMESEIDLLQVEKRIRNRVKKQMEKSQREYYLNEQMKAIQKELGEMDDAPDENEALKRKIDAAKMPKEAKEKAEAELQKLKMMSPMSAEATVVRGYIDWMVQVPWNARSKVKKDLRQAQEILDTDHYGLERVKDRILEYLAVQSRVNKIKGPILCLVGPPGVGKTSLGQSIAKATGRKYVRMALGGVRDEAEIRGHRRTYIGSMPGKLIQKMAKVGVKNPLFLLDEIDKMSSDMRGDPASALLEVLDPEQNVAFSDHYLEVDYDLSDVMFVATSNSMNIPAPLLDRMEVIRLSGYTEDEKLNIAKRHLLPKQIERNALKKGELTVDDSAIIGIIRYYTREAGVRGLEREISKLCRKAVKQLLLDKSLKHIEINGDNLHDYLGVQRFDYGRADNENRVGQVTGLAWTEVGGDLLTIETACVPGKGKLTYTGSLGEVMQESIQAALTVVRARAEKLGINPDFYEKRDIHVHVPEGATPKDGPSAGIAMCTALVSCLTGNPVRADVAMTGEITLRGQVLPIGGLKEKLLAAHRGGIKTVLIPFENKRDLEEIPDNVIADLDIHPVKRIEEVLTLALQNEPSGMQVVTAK
# C-LANA FP: inhibitors of KSHV C-LANA binding to DNA, primary screen, biochemical, fluorescence polarization, FAM-LBS DNA, MBP-C-LANA, single point; Kaposi's sarcoma herpesvirus LANA C-terminal domain (residues 932-1162) DNA binding; inhibition, % at 9 µM; 340,000 compounds, 0.078% hits;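 active = highest replicate inhibition at or above 60% at 9 µM, even if other replicates fall short; inactive = all replicates below 60% inhibition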;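 also: 0% = neutral control wells and 100% = 4 µM acridine orange control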
# LANA-H2A inh: blockers of LANA interaction with H2A/H2B – biochemical, FP readout, HTS, primary screen; Protein LANA1 (Human herpesvirus 8 type P (isolate GK18)), Q9QR71; cell-free LANA-H2A/H2B peptide, fluorescence polarization; inhibition, % (test concentration not listed); 320,000 compounds, 0.6% hits; AID 2629, 2010; in the data active = inhibition mostly above about 10%, no sharp cut-off; inactive = mostly below about 6.7%
# EBV gp42 block: Epstein-Barr virus gp42 inhibitors, primary screen, biochemical, uHTS, fluorescence polarization; inhibition, % (tested at 21.74 µM); Glycoprotein 42 (Epstein-Barr virus (strain AG876)), Q1HVG2; 220,000 compounds, 0.42% hits; Fluorescence polarization binding assay, mP read-out; in the data active = inhibition above about 50%
# Keap1-Nrf2 PPI: Keap1-Nrf2 protein-protein interaction inhibitors, primary screen, biochemical, fluorescence polarization, single point; Kelch-like ECH-associated protein 1 (Homo sapiens), Q14145; Keap1 Kelch-Nrf2 peptide fluorescence polarization, 1536-well; 340,000 compounds, 0.15% hits; inhibition, % at 9.4 µM; in the data active = inhibition above about 12%; inconclusive = no clear call, values can overlap the other calls; inactive = below about 7.3%;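 also: human Keap1 Kelch domain with fluorescein labeled Nrf2 9mer peptide probe; 0% = neutral control wells and 100% = peptide positive control; higher means more block of Keap1 binding to Nrf2 peptide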
# eLon confirm: E. coli Lon protease inhibitor retest, confirmation, biochemical, fluorescence polarization | shares compounds with E coli Lon inh | inhibition, % at 7.94 µM | 1,400 compounds, 31% hits | purified E. coli Lon; in the data active = inhibition above about 16%;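 also: 0% = enzyme with probe and DMSO and 100% = no enzyme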
# Numbers without * were called inactive; ? = inconclusive; nt = no result shown. Sampled rows, rich in hits. Any-hit rate of the full collection: about 1.5%.
SMILES,GLD-1 RNA inh,E coli Lon inh,C-LANA FP,LANA-H2A inh,EBV gp42 block,Keap1-Nrf2 PPI,eLon confirm
COc1ccc(C(=O)N=C2SC3CS(=O)(=O)CC3N2Cc2ccccc2)cc1OC (stereo unspecified),-3.2,15.9*,-1.0,-6.6,nt,-0.3,-0.9
CN(C)c1cccc(C(=O)NCc2ccccc2Cl)c1,3.8,68.1*,1.5,-3.8,-5.3,-1.9,-2.2
Cc1cc(C)nc(NS(=O)(=O)c2ccc(NC(=O)CSc3ncn[nH]3)cc2)n1,6.9,-0.1,0.1,-2.4,-2.5,1.1,nt
COc1ccc(S(=O)(=O)c2c(O)c3ccc(C(=O)Nc4ccccc4Cl)cc3[nH]c2=O)cc1,-4.7,24.8*,0.7,-1.1,nt,3.7,9.5
Cc1ccc(C)c(NC(=O)CN(C)C(=O)c2cc3c(s2)CCCCC3)c1,9.4,10.1,-1.4,0.6,nt,-5.1,nt
COc1ccc2[nH]c3c(c2c1)CCN1C(=O)C(CC(=O)NCCc2ccccn2)C[C@H](C(=O)N2CCOCC2)[C@@]31CCC1CCCC1 (stereo partly specified),nt,-4.2,0.4,nt,nt,2.3,nt
CC(OC(=O)c1ccc(CN2CCCC2=O)cc1)C(=O)Nc1ccc(Cl)cc1 (stereo unspecified),4.0,24.4*,-0.5,2.9,nt,-2.2,59.9*
Cc1c(O)c(=O)n(-c2ccccc2)n1C,3.4,-11.3,-0.9,7.8,nt,-8.7,nt
CC1CCCC(C)N1C(=O)COc1ccc(C(=O)Nc2ccccc2N2CCOCC2)cc1 (stereo unspecified),4.1,19.6*,-0.8,2.9,-2.8,-5.2,11.6
COC(=O)c1cc(Cl)ccc1NCC(N)c1ccccc1 (stereo unspecified),nt,-0.6,nt,nt,nt,nt,nt
COc1ccc(NC(=O)Nc2sc(NS(=O)(=O)c3ccccc3)nc2C)cc1,-3.0,14.4*,-0.5,-1.7,-6.2,-4.6,-3.2
COc1ccc(N2CCN(c3cc(C(=O)Nc4cc(OC)c(OC)c(OC)c4)ncn3)CC2)cc1OC,nt,11.8*,nt,nt,nt,nt,1.1
O=C1N=C(N2C=CC(=C3C=CNC=C3)C=C2)/C(=C/N=NC(=O)c2ccccc2O)S1,81.2*,40.5*,18.4,13.8,nt,7.1,40.6*
O=C(Cn1nc(-c2ccc(Cl)cc2)c2ccccc2c1=O)Nc1cccnc1,-2.1,18.1*,2.7,0.3,3.7,-7.6,1.5
COc1ccccc1-n1c(SCC(=O)NC2CCS(=O)(=O)C2)nc2ccccc2c1=O (stereo unspecified),9.2,18.7*,2.0,1.9,nt,-0.1,2.1
Cc1ccc(S(=O)(=O)N2CCC[C@H]2C(=O)NC2=NCCS2)cc1,nt,1.9,-2.6,nt,nt,-5.5,nt
COC(=O)c1cc2c(s1)-c1cc(F)ccc1OC2,3.2,16.2*,nt,-0.1,0.4,-0.8,-9.0
CCCNC(=O)C1(C)CCCN(CC(=O)c2ccc3c(c2)OCCO3)C1 (stereo unspecified),nt,-0.8,nt,nt,nt,nt,nt
CCCCNC(=O)c1cc(-c2ccc(OC)cc2)on1,6.7,22.8*,-1.1,-0.7,-18.9,3.3,-6.4
CC(C)c1ccc(NC(=O)C(c2ccccc2)N2CCN(C(=O)c3ccco3)CC2)cc1 (stereo unspecified),-3.9,0.4,-0.3,1.9,12.1,-2.0,nt
Cc1ccc(CNC(=O)c2cc(C3CC3)nc3c2cnn3C(C)C)cc1,1.8,-1.5,0.3,8.6,nt,0.0,nt
CC(=O)NC1(C)CCC2CC1C(C)=NC2(C)C (stereo unspecified),nt,1.1,nt,nt,nt,nt,nt
CCc1ccccc1Nc1nc(N)nc(CSc2nnc3ccccn23)n1,5.7,61.6*,-1.5,0.7,-10.4,-1.1,-2.9
CN1CCN(c2ccccc2NC(=O)c2ccc3c(c2)OCCO3)CC1,-5.8,15.8*,-0.7,-8.0,nt,-0.1,2.7
Cc1ccc(-c2csc3nc(C)n(N)c(=O)c23)cc1,-0.3,2.0,0.4,7.8,2.5,-4.0,nt
SMILES,GLD-1 RNA inh,E coli Lon inh,C-LANA FP,LANA-H2A inh,EBV gp42 block,Keap1-Nrf2 PPI,eLon confirm
c1cc(CNc2ccc3c(c2)OCO3)ccn1,27.4,26.9*,16.9,-5.9,28.3,7.8,33.9*
CCN(c1c(C)n(C)n(-c2ccccc2)c1=O)S(C)(=O)=O,8.2,69.0*,0.4,2.0,-19.6,0.7,-21.6
CN1/C(=C/C=N/n2cnnc2)C(C)(C)c2ccccc21,7.0,-1.4,0.4,-4.6,-0.4,1.5,nt
CCC(CO)Oc1cc(NCc2cccnc2)c2ncn(C(C)C)c2c1 (stereo unspecified),4.5,27.4*,2.6,0.8,nt,-5.2,13.7
CC1(C(=O)NS(=O)(=O)c2cccc(F)c2)CCN1C(=O)C1(c2ccc(Cl)cc2)CCC1 (stereo unspecified),nt,-7.0,nt,nt,nt,nt,nt
COc1ccc(/C=C\C(=O)NCc2ccc3c(c2)cc(C)n3C)cc1OC,10.6,25.2*,0.4,-0.2,-11.5,-3.4,-11.0
Cc1ccc(NC(=O)CSc2nnc(CCCCCNC(=O)OC(C)(C)C)o2)c(C)c1,8.8,-8.6,-0.2,4.0,-4.0,-1.2,nt
COc1ccc(C(=O)NCc2ccc3c(c2)cc(C)n3C)cc1OC,22.6,14.6,0.7,-0.3,-9.4,-2.0,nt
CCOC(=O)C(=O)N(CC)C1CCS(=O)(=O)C1 (stereo unspecified),-0.2,17.1*,-2.2,-2.7,-8.3,-0.4,-5.7
Cc1cc(C)cc(CC(=O)N2CCC2(C)C(=O)NS(=O)(=O)c2ccc(Br)cc2)c1 (stereo unspecified),nt,-2.9,nt,nt,nt,nt,nt
Cn1cc(/C=C2\SC(=S)N(N3CCOCC3)C2=O)c2ccccc21,-0.6,-11.4,-4.0,-3.3,39.1,1.2,nt
COC(=O)Cn1cnc2c(oc3ccccc32)c1=O,5.2,22.3*,0.0,-0.3,nt,2.2,-1.9
COc1ccc(N2C(=O)CS(=O)C(c3ccccc3)C2=O)cc1 (stereo unspecified),15.6,24.2*,0.2,-15.6,-15.9,-43.6,30.6*
Clc1ccc(N2O[C@H]3C=C[C@@H]2C3)nc1,nt,61.0*,nt,nt,nt,nt,128.8*
CCCS(=O)(=O)NC(=O)C1(C)CCCN(C(=O)c2cc(C)nn2C(C)(C)C)C1 (stereo unspecified),nt,-16.1,nt,nt,nt,nt,nt
CCCn1c(=S)[nH]c2cc(C(=O)N3CCN(C)CC3)ccc2c1=O,nt,13.7*,nt,nt,nt,nt,1.9
O=C(Nc1ccc(Br)cn1)c1cccc2c1-c1ccccc1C2=O,5.0,1.7,-2.0,1.8,-5.5,0.0,nt
CCN(CC(=O)NCc1cccs1)C(=O)COc1cccc(C(F)(F)F)c1,7.5,2.7,0.6,-1.0,nt,5.1,nt
O=C(NCC1CC1)C1Cc2c(-c3ccc4c(c3)OCO4)ccnc2O1 (stereo unspecified),nt,-2.2,nt,nt,nt,nt,nt
